Assay results: PubChem BioAssay AID2501 (Southern Research Specialized Biocontainment Screening …, 2010)
Hit rate of the full screen: of about 2,200 compounds, about 1,200 (55%) were called active. The set was probably picked from earlier hits. The list shows a part of the results. Unmarked numbers belong to inactive results. No cut-off is given here; in the data, nearly all actives have IC50 up to about 92 µM.

Experiment: counter assay for TAg ATPase ADP read-out – biochemical, ADP-Hunter, fluorescence, counter-screen (AID 2501);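 note: purified T antigen ATPase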;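 for inhibition: 0% = enzyme with vehicle and 100% = reference inhibitor wells; higher means more inhibition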
Details: series mostly up to 100 µM; inhibition: at the top concentration

Compound	inhibition [%]	IC50
C/C(=N/NC(=O)c1cc(O)c(O)c(O)c1)c1ccc([N+](=O)[O-])cc1	25.1	–
CN(C)c1oc(-c2ccccc2[N+](=O)[O-])nc1C#N	-16.3	–
COc1ccc(OC)c(C2C(C(=O)c3ccc(C)o3)=C(O)C(=O)N2CCN2CCOCC2)c1 (stereo unspecified)	-6.16	–
O=C(NC1CCCCCC1)c1cccnc1Sc1ccc(Cl)cc1	8.53	–
Cc1cc(/C=N/NC(=O)C(O)(c2ccccc2)c2ccccc2)c(C)n1-c1cccc(C(=O)O)c1	-36.7	–
NC(=O)C(Cc1ccccc1)N1C(=O)c2ccccc2C1=O (stereo unspecified)	0.03	–
CCCn1c(SC(C)C(=O)O)nc2ccccc21 (stereo unspecified)	9.81	–
O=C1CSC(=Nc2ccc(O)cc2)N1c1ccc(O)cc1	–	3.6 µM (active)
CN(C(=S)Nc1cccnc1)c1ccc(O)cc1	–	40.6 µM (active)
COc1ccc(/C=C2\C(=O)ON=C2c2ccccc2)cc1OC	4.03	–
CCCCOC(=O)c1ccc(NC(=O)CSc2nnnn2C)cc1	-25.8	–
C/C(CC(=O)Nc1ccc(N(C)C)cc1)=N\NC(=O)c1cnccn1	–	3.36 µM (active)
C/C(CC(=O)Nc1ccc(N(C)C)cc1)=N\NC(=O)c1ccc(Cl)cc1Cl	–	3.99 µM (active)
O=C1NN(c2cccc(Br)c2)C(=O)/C1=C\c1ccc(O)cc1	–	11.6 µM (active)
O=C(Nc1ccc(O)cc1)/C(=C\c1ccncc1)NC(=O)c1ccccc1	–	10.7 µM (active)
Nc1c(/C=C2/C=CC(=O)C(O)=C2)c(=O)nc2sc(CC(=O)N3CCCCC3)nn12	–	10.5 µM (active)
O=c1cc(-c2ccc(Br)cc2)[nH][nH]1	–	12.3 µM (active)
CCCCCCNC(=O)N[C@H](C(=O)NCCC[C@H]1CN2C(=NC[C@H]2C)N1CCC(c1ccccc1)c1ccccc1)C(C)O (stereo partly specified)	3.98	–
Cc1ncc(CO)c(/C=N/NC(=O)c2cc(O)c(O)c(O)c2)c1O	-352	–
CCCC[n+]1c2ccccc2cc2ccccc21	9.88	–
CCn1cc(CN2CCC(n3nccc3NC(=O)c3ccccc3OC)CC2)cn1	10.8	–
Cc1ccc(S(=O)(=O)N2[C@@H](c3ccc(Cl)cc3)C(C(=O)O)=CC[C@H]2c2ccc(C(C)C)cc2)cc1	-7.5	–
Cc1cc2c(N)cccc2nn1	13.3	–
Cn1sc(=O)c2cc(S(=O)(=O)NC3CC3)ccc21	-4.05	–
CC(C)(C)c1ccc(-c2nc(O)c(CC(=O)O)s2)cc1	26.8	–
COc1cc(/C=C2\SC(=Nc3ccc(Cl)c(C(=O)O)c3)NC2=O)c(Br)c(Br)c1O	–	3.98 µM (active)
